Compound activity from PubChem BioAssay.
GRK2 aptamer HTS: inhibitors of human GRK2 displacing RNA aptamer | inhibition of aptamer binding, % at 10 µM | bead flow cytometry, FAM-aptamer displacement from GRK2 | 0.59% of 330,000 active;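 active = inhibition of aptamer binding above 40%, roughly 3 SD of noise, on plates passing a quality check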;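 note: median bead fluorescence of bound FAM aptamer so fluorescent compounds give negative values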
ATG4B inhibitor: ATG4B (human) cysteine protease inhibition; Q9Y4P1; 0.51% of 340,000 active; inhibition, % at 8.33 µM; ATG4B cleavage of LC3-PLA2, NBD-HPC fluorescence, 1 h; in the data active = inhibition above about 40%
Target sequence (Q9Y4P1 whole entry, looked up): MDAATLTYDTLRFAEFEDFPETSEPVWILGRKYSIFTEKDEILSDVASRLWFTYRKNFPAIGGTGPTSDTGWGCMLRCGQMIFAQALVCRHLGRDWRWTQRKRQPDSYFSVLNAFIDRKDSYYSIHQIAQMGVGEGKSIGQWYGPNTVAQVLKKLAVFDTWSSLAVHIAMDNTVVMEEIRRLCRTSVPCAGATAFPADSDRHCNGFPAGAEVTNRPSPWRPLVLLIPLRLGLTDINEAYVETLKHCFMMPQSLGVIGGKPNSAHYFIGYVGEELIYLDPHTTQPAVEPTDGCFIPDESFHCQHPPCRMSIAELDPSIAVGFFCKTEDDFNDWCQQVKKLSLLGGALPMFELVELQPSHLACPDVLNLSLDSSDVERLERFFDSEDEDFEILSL
Efflux pump mplx: antifungal efflux pump inhibition, Nile Red retention; S. cerevisiae Candida pump triplex; inhibition, % at 10 µM; 0.44% of 330,000 active;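 active = plate passing quality check with inhibition over a set limit, or well fluorescence over plate mean plus 4 SD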;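 note: Nile Red retained in pooled yeast measured as flow cytometry median fluorescence; higher means more Nile Red kept so more efflux inhibition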
CR mimetic SO: lowers age-related superoxide in aged yeast cells; S. cerevisiae aged cells, superoxide DHE fluorescence; stronger effect = lower value; superoxide response (% of plate mean), % at 10 µM; 0.18% of 330,000 active;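 active = superoxide response under a set limit, about three screen SD below normal, cut at about 65% in these data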;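 note: yeast aged for seven days with compound at 30 °C before DHE staining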
GRK2 CP1: human GRK2 inhibition confirmation, cherry pick 1; shares compounds with GRK2 aptamer HTS; bead-bound GRK2, FAM-aptamer displacement, flow cytometry; aptamer displacement, % at 10 µM; 4% of 2,000 active;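 active = aptamer displacement above 40%, near three times the noise of non-fluorescent compounds, on plates passing quality checks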;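 note: negative values mostly reflect intrinsic compound fluorescence rather than true enhancement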
Aptamer quench SP: counter-screen for GRK2 aptamer inhibitors: fluorescent aptamer quenchers. shares compounds with GRK2 aptamer HTS. Carboxyfluorescein RNA aptamer on beads, flow cytometry quenching; stronger effect = lower value. fluorescence response (% of DMSO), % at 10 µM. 2,000 tested, under 10 active. AID 504580;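 active = compounds that quench the bead-bound fluorescent RNA probe, cutting fluorescence to under half of the solvent control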;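 note: counterscreen run without GRK2 so only probe quenching by compound is measured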
GRK2 CP2: confirmation of human GRK2 inhibitors binding RNA aptamer site; shares compounds with GRK2 aptamer HTS; bead-bound GRK2, FAM-aptamer displacement, flow cytometry; inhibition of aptamer binding, % at 10 µM; 360 tested, under 10 active; AID 504782;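 active = inhibition of aptamer binding above 40%, about triple the noise seen with nonglowing compounds, on plates passing quality control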;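 note: negative values mostly come from compounds that fluoresce themselves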
FAM quench CP2: aptamer fluorescence quenching in GRK2 counter-screen | 360 tested, under 10 active | carboxyfluorescein RNA aptamer beads, flow cytometry quenching; stronger effect = lower value | fluorescence response vs DMSO, % at 10 µM | shares compounds with GRK2 aptamer HTS;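 active = response vs DMSO under 50%, meaning signal dropped by over half, treated as fluorescence quencher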;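 note: labelled aptamer on streptavidin beads without GRK2 as a quench counter-screen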
Numbers stand for hits; . = inactive; / = not tested or not shown. The list is not random: actives were taken first. Their share in the collection is about 1.6%.

SMILES	GRK2 aptamer HTS	ATG4B inhibitor	Efflux pump mplx	CR mimetic SO	GRK2 CP1	Aptamer quench SP	others
Cc1ccc(-c2nc3ccccc3c(=O)n2-c2ncccc2C)cc1	60	.	.	.	.	.
CCOc1ccc(N=Cc2c(O)n(CCc3ccc(OC)c(OC)c3)c(=O)[nH]c2=O)cc1	100	.	.	.	.	.
Cc1nn(-c2ccccc2)c2c1C(c1ccc3c(c1)OCO3)SCC(=O)N2 (centres undefined)	.	.	.	.	.	.
COC(=O)C1=C(c2cccc(C#N)c2)C[C@@H]2CC[C@H]1N2C(=O)NCc1cccc2ccccc12	.	.	.	.	/	/
CC(C)CN1CCN(Cc2ccc(C(F)(F)F)cc2)CC1CCO (centres undefined)	.	.	.	.	/	/
COc1ccc(C(=O)C23CN4CN(CN(C4)C2)C3)cc1	43	.	.	.	.	.
CC(=O)O[C@H]1CC[C@@]2(C)C(=CC[C@@H]3[C@@H]2CC[C@]2(C)C(=O)CC[C@@H]32)C1	.	.	.	.	/	/
COc1cc(/C=C/c2nc3ccccc3c(=O)n2-c2cccc(O)c2)ccc1O	.	.	.	.	/	/
CC1CCN(c2cc(Br)c([N+](=O)[O-])cc2F)CC1	.	.	.	.	/	/
Cc1nc2cc(-c3ccc(Cl)cc3)nn2c(C)c1CCC(=O)N1CCC2(CC1)OCCO2	/	.	/	/	/	/
CC[C@]12CC[C@H](O)CC1=CCC1C2CC[C@]2(C)C(=O)CCC12 (some centres undefined)	42	.	.	.	/	/	GRK2 CP2=.;FAM quench CP2=.
Cc1ccc2c(c1)C1CN(C)CCC1N2C(=O)COc1ccc(S(=O)(=O)N2CCOCC2)cc1 (centres undefined)	.	.	.	.	.	.
Cc1cc(=O)oc2cc(OCC(=O)N3CCN(C(C)c4ccccc4)CC3)c(Cl)cc12 (centres undefined)	.	.	.	.	.	.
Cc1ccsc1C(=O)C1CCCN(Cc2sc(N(C)C)nc2Cl)C1 (centres undefined)	.	.	.	.	/	/
CN1C2CCC1/C(=C/c1ccccn1)C(=O)/C2=C\c1ccccn1	92	.	.	.	.	.
CCc1nc2ccc(N3CCN(C)CC3)cc2nc1CC	100	.	.	.	.	.
Cc1ccsc1C(=O)C1CCCN(Cc2cnc(N(C)C)s2)C1 (centres undefined)	.	/	.	.	/	/
CN1C(=O)C(O)N=C(c2ccccc2)c2ccccc21 (centres undefined)	.	.	.	.	/	/
CC(=NCc1ccc2c(c1)OCO2)c1c(O)n(-c2ccc(C)cc2)c(=O)[nH]c1=O	.	.	.	.	/	/
Cc1cc(=O)oc2cc(OCC(=O)N3C[C@H]4C[C@@H](C3)c3cccc(=O)n3C4)c(Cl)cc12	.	.	.	.	/	/
CCN(C(=O)COC(=O)C(O)(c1ccccc1)c1ccccc1)c1c(N)n(Cc2ccccc2)c(=O)[nH]c1=O	/	.	/	/	/	/
Cc1ccc2c(c1)C1CN(C)CCC1N2C(=O)Cc1cccs1 (centres undefined)	.	.	.	.	/	/
Cc1ccsc1C(=O)C1CCCN(Cc2cnc(N3CCOCC3)s2)C1 (centres undefined)	.	.	.	.	.	.
O=c1[nH]c(=S)n(-c2ccccc2)c(O)c1C=NCCN1CCNCC1	89	.	.	.	.	.
CCN1CCC2(CC1)NC(CO)(CO)CO2	48	.	.	.	.	.
CCCN1CCC2(CC1)NC(CO)(CO)CO2	.	.	.	.	/	/
COc1ccc(CCn2c(O)c(C=Nc3ccc(NC(C)=O)cc3)c(=O)[nH]c2=O)cc1OC	.	.	.	.	/	/
Cc1cc(C(=O)N2CCC3(CC2)OCCO3)cs1	.	.	.	.	/	/
Cc1ccc2c(c1)C1CN(C)CCC1N2C(=O)/C=C/c1ccc2c(c1)OCO2 (centres undefined)	64	.	.	.	.	.
COc1cc(/C=C/c2nc3ccccc3c(=O)n2-c2ccccc2O)ccc1O	48	.	.	.	.	.
